# Several values for one entry are separate records, joined by “and”; a condition that tells them apart may be missing. Identical values can stand only once. The source holds several records for some structures; these can differ, active in one and inactive in another. Activity calls are given as the source filed them. The calls were made as follows: active = hit-call score of the fitted dose curve at least 0.9, where 1 is the maximum; inactive = score below 0.9.
# How the values were obtained:
# [1] = read-out: Macrophage colony-stimulating factor (MCSF), CSF1 (gene 1435); assay: BSK_hDFCGF_MCSF: BioMAP Diversity Plus: hDFCGF Assay for Macrophage colony-stimulating factor (MCSF) Biomarker Activity (AID 2283060); settings: primary human foreskin fibroblasts; actives raise or lower the signal
# Procedure, shortened: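 M-CSF levels read by ELISA at 24 h post-dosing in human skin fibroblasts. Parallel cultures stained with SRB assessed cytotoxicity at the same time point; response fitted in both directions against the DMSO baseline.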
# [2] = read-out: TIMP metallopeptidase inhibitor 1 (TIMP1), TIMP1 (gene 7076); assay: BSK_hDFCGF_TIMP1: BioMAP Diversity Plus: hDFCGF Assay for TIMP metallopeptidase inhibitor 1 (TIMP1) Biomarker Activity (AID 2283062); settings: primary human foreskin fibroblasts; actives raise or lower the signal
# Procedure, shortened: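 TIMP-1 measured by ELISA 24 h after chemical dosing of primary human skin fibroblasts, with gain or loss fitted relative to DMSO. Parallel SRB staining (560 nm) monitored overt cytotoxicity.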
# [3] = read-out: Monokine induced gamma interferon (MIG), CXCL9 (gene 4283); assay: BSK_hDFCGF_MIG: BioMAP Diversity Plus: hDFCGF Assay for Monokine induced gamma interferon (MIG) Biomarker Activity (AID 2283063); settings: primary human foreskin fibroblasts; actives raise or lower the signal
# Procedure, shortened: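 Human primary foreskin fibroblasts in the hDFCGF system, exposed to test chemical for 24 h; MIG measured by ELISA. Bidirectional curve fitting against DMSO negative control as activity baseline.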
# [4] = read-out: Matrix Metallopeptidase 1 (MMP1), MMP1 (gene 4312); assay: BSK_hDFCGF_MMP1: BioMAP Diversity Plus: hDFCGF Assay for Matrix Metallopeptidase 1 (MMP1) Biomarker Activity (AID 2283064); settings: primary human foreskin fibroblasts; actives raise or lower the signal
# Procedure, shortened: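 MMP1 levels quantified by ELISA 24 h after dosing human dermal fibroblast cultures, with parallel SRB total-protein staining for overt cytotoxicity. Data fitted in both directions against DMSO baseline.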
# [5] = read-out: Vascular cell adhesion molecule 1 (VCAM1), VCAM1 (gene 7412); assay: BSK_hDFCGF_VCAM1: BioMAP Diversity Plus: hDFCGF Assay for Vascular cell adhesion molecule 1 (VCAM1) Biomarker Activity (AID 2283065); settings: primary human foreskin fibroblasts; actives raise or lower the signal;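 as to AC50: VCAM-1 protein level quantified by ELISA after 24 h chemical exposure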
# Procedure, shortened: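 ELISA readout of VCAM-1 on human dermal fibroblast primary cultures, 24 h after chemical exposure. Gain or loss of signal fitted in both directions against DMSO baseline.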
# [6] = read-out: Plasminogen activator inhibitor-1 (PAI1), SERPINE1 (gene 5054); assay: BSK_hDFCGF_PAI1: BioMAP Diversity Plus: hDFCGF Assay for Plasminogen activator inhibitor-1 (PAI1) Biomarker Activity (AID 2283066); settings: primary human foreskin fibroblasts; actives raise or lower the signal
# Procedure, shortened: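 Fibroblasts from human foreskin were treated with test chemical. After 24 h, PAI-1 was measured by ELISA. Activity was fitted in both directions relative to DMSO.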
# [7] = read-out: Intercellular Adhesion Molecule 1 (ICAM1), ICAM1 (gene 3383); assay: BSK_KF3CT_ICAM1: BioMAP Diversity Plus: KF3CT Assay for Intercellular Adhesion Molecule 1 (ICAM1) Biomarker Activity (AID 2283067); settings: primary human keratinocytes with fibroblasts; actives raise or lower the signal
# Procedure, shortened: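 Cell-surface ICAM-1 was measured by ELISA 24 h after dosing primary human skin keratinocytes co-cultured with fibroblasts. Parallel SRB staining tracked overt cytotoxicity. Gain or loss of signal was fitted relative to DMSO.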
# [8] = read-out: Interferon-gamma inducible Protein 10 (IP10), CXCL10 (gene 3627); assay: BSK_KF3CT_IP10: BioMAP Diversity Plus: KF3CT Assay for Interferon-gamma inducible Protein 10 (IP10) Biomarker Activity (AID 2283068); settings: primary human keratinocytes with fibroblasts; actives raise or lower the signal
# Procedure, shortened: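 Signal is secreted/surface IP-10 by ELISA in a human primary skin co-culture of keratinocytes and foreskin fibroblasts, taken 24 h post-dosing; DMSO served as negative control.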
# [9] = BSK_KF3CT_SRB: Viability Assessment in the BioMAP Diversity Plus: KF3CT Assay (AID 2283069); settings: primary human keratinocytes with fibroblasts;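 also: total protein by sulforhodamine B staining as a cytotoxicity measure; read 24 h after compound addition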
# Procedure, shortened: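 Cytotoxicity was gauged by SRB staining (0.1% SRB, 10% TCA fixation, 560 nm) of parallel cultures at 24 h. The cells were primary human skin keratinocytes co-cultured with fibroblasts, and activity was fitted in both directions against DMSO.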
# [10] = read-out: TIMP metallopeptidase inhibitor 2 (TIMP2), TIMP2 (gene 7077); assay: BSK_KF3CT_TIMP2: BioMAP Diversity Plus: KF3CT Assay for TIMP metallopeptidase inhibitor 2 (TIMP2) Biomarker Activity (AID 2283071); settings: primary human keratinocytes with fibroblasts; actives raise or lower the signal
# Procedure, shortened: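 Chemicals were dosed onto human skin primary co-cultures of keratinocytes and foreskin fibroblasts, and TIMP-2 was measured by ELISA after 24 hours. Activity in either direction was fitted relative to DMSO.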
# [11] = read-out: C-C motif chemokine 2 (Homo sapiens) (UniProt P13500); assay: BSK_KF3CT_MCP1: BioMAP Diversity Plus: KF3CT Assay for Monocyte Chemoattractant Protein 1 (MCP1/CCL2) Biomarker Activity (AID 2283073); settings: primary human keratinocytes with fibroblasts; actives raise or lower the signal
# Procedure, shortened: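 ELISA read-out of MCP-1, 24 h post-dose, in primary human skin keratinocytes co-cultured with fibroblasts. Parallel SRB staining monitors cytotoxicity; changes fitted both directions relative to DMSO.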
# [12] = read-out: Matrix Metallopeptidase 9 (MMP9), MMP9 (gene 4318); assay: BSK_KF3CT_MMP9: BioMAP Diversity Plus: KF3CT Assay for Matrix Metallopeptidase 9 (MMP9) Biomarker Activity (AID 2283074); settings: primary human keratinocytes with fibroblasts; actives raise or lower the signal;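 as to AC50: MMP9 protein level quantified by ELISA in the co-culture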
# Procedure, shortened: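 MMP-9 quantified by ELISA after 24 h chemical treatment of primary human skin keratinocyte/fibroblast co-cultures; gain or loss fitted against DMSO, with parallel SRB staining (0.1% SRB, 560 nm) for overt cytotoxicity.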
# [13] = read-out: urokinase plasminogen activator (uPA), PLAU (gene 5328); assay: BSK_KF3CT_uPA: BioMAP Diversity Plus: KF3CT Assay for urokinase plasminogen activator (uPA) Biomarker Activity (AID 2283075); settings: primary human keratinocytes with fibroblasts; actives raise or lower the signal
# Procedure, shortened: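 ELISA read-out of uPA 24 h after dosing human skin keratinocytes co-cultured with foreskin fibroblasts. Signal change fitted both ways relative to DMSO; sulforhodamine B on parallel cultures marks overt cytotoxicity.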
# [14] = read-out: CD40, CD40 (gene 958); assay: BSK_LPS_CD40: BioMAP Diversity Plus: LPS Assay for CD40 Biomarker Activity (AID 2283076); settings: primary human HUVEC with PBMC; actives raise or lower the signal
# Procedure, shortened: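 In the LPS system of human endothelial cells with peripheral blood mononuclear cells, CD40 levels were read by ELISA 24 h post-treatment. Signal changes in either direction were fitted against the DMSO baseline, with parallel SRB protein staining.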
# [15] = read-out: E-selectin (Homo sapiens) (UniProt P16581); assay: BSK_LPS_Eselectin: BioMAP Diversity Plus: LPS Assay for Eselectin Biomarker Activity (AID 2283077); settings: primary human HUVEC with PBMC; actives raise or lower the signal
# Procedure, shortened: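 E-selectin ELISA on LPS-stimulated endothelial cell/PBMC co-cultures, read 24 h post-treatment; gains and losses fitted against DMSO. Parallel SRB staining (0.1% SRB after 10% TCA fixation, 560 nm) flags overt cytotoxicity.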
# [16] = read-out: Interleukin-8 (IL8), CXCL8 (gene 3576); assay: BSK_LPS_IL8: BioMAP Diversity Plus: LPS Assay for Interleukin-8 (IL8) Biomarker Activity (AID 2283078); settings: primary human HUVEC with PBMC; actives raise or lower the signal
# Procedure, shortened: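 ELISA read-out of IL-8 after 24 h chemical treatment of LPS-activated endothelial/PBMC human primary co-cultures. Changes either up or down relative to DMSO; overt cytotoxicity checked by sulforhodamine B staining in parallel wells.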
# [17] = BSK_LPS_SRB: Viability Assessment in the BioMAP Diversity Plus: LPS Assay (AID 2283079); settings: primary human HUVEC with PBMC;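 also: total protein by sulforhodamine B absorbance as a cytotoxicity measure; measured one day after compound addition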
# Procedure, shortened: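 SRB viability endpoint: cells fixed with 10% TCA, stained with 0.1% SRB, read at 560 nm, 24 h post-dose. HUVEC/PBMC co-culture; signal change in either direction scored relative to DMSO.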
# [18] = read-out: Interleukin-1 alpha (IL1a), IL1A (gene 3552); assay: BSK_KF3CT_IL1a: BioMAP Diversity Plus: KF3CT Assay for Interleukin-1 alpha (IL1a) Biomarker Activity (AID 2283070); settings: primary human keratinocytes with fibroblasts; actives raise or lower the signal
# Procedure, shortened: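 IL-1a was detected by ELISA 24 h after chemical treatment of a co-culture of human skin keratinocytes and foreskin fibroblasts. Gain or loss of signal was fitted against the DMSO baseline.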
# Sequence of E-selectin (Homo sapiens) (P16581 whole entry, looked up): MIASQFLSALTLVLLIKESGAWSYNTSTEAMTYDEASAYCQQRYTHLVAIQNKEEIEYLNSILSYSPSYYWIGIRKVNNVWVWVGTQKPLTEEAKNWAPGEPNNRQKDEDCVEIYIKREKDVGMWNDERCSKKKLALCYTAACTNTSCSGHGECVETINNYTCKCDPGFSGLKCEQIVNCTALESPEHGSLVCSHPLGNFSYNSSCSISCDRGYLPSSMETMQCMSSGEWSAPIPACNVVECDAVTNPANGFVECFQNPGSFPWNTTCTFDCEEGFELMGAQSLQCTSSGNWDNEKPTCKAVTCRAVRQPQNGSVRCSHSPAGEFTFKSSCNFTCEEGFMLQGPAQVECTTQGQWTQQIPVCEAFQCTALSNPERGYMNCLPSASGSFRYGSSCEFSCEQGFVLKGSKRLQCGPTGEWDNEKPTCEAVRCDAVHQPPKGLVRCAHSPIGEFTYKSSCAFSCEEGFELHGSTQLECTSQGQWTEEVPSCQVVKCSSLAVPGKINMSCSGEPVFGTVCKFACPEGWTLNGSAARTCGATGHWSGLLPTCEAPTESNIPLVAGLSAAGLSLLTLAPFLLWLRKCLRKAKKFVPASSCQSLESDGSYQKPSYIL
smiles,measurement,setting,value
NC(=O)C(F)(F)C(F)(F)C(F)(F)C(F)(F)C(N)=O,outcome,[1],inactive
same,outcome,[2],inactive
same,outcome,[3],inactive
same,outcome,[4],inactive
same,outcome,[5],inactive
same,outcome,[6],inactive
same,outcome,[7],inactive
same,outcome,[8],inactive
same,outcome,[9],inactive
same,outcome,[10],inactive
same,outcome,[11],inactive
same,outcome,[12],inactive
same,outcome,[13],inactive
same,outcome,[14],inactive
same,outcome,[15],inactive
same,outcome,[16],inactive
same,outcome,[17],inactive
C=CC(=O)OCC(F)(F)C(F)(F)C(F)(F)C(F)(F)C(F)(F)C(F)(F)C(F)(F)C(F)F,AC50,[1],28.8 µM (active) and 30 µM (active)
same,outcome,[2],inactive
same,AC50,[3],26.9 µM (active) and 30 µM (active)
same,outcome,[4],inactive
same,AC50,[5],17 µM (active) and 17.5 µM (active)
same,outcome,[6],inactive
same,outcome,[7],inactive
same,outcome,[8],inactive
same,outcome,[9],inactive
same,AC50,[11],30 µM (active)
same,outcome,[11],inactive
same,outcome,[12],inactive
same,outcome,[13],inactive
same,AC50,[14],24 µM (active)
same,outcome,[14],inactive
same,outcome,[15],inactive
same,outcome,[16],inactive
same,outcome,[17],inactive
O=C(Cl)C(F)(F)C(F)(F)C(F)(F)C(F)(F)C(F)(F)C(F)(F)F,outcome,[1],inactive
same,outcome,[2],inactive
same,outcome,[3],inactive
same,outcome,[4],inactive
same,outcome,[5],inactive
same,outcome,[6],inactive
same,outcome,[7],inactive
same,outcome,[8],inactive
same,outcome,[9],inactive
same,outcome,[10],inactive
same,outcome,[11],inactive
same,AC50,[12],18.3 µM (active)
same,outcome,[12],inactive
same,outcome,[13],inactive
same,outcome,[14],inactive
same,outcome,[15],inactive
same,AC50,[16],50.3 µM (active)
same,outcome,[16],inactive
same,outcome,[17],inactive
CCN(CCO)S(=O)(=O)C(F)(F)C(F)(F)C(F)(F)C(F)(F)C(F)(F)C(F)(F)C(F)(F)C(F)(F)F,AC50,[1],23.2 µM (active) and 23.3 µM (active)
same,outcome,[2],inactive
same,AC50,[3],22.1 µM (active) and 19.1 µM (active)
same,AC50,[4],50.1 µM (active)
same,outcome,[4],inactive
same,AC50,[5],30 µM (active) and 12.8 µM (active)
same,AC50,[6],37.2 µM (active) and 25.4 µM (active)
same,outcome,[7],inactive
same,AC50,[8],33.7 µM (active) and 30 µM (active)
same,outcome,[9],inactive
same,AC50,[18],20.8 µM (active) and 30 µM (active)
same,AC50,[11],14.4 µM (active)
same,outcome,[11],inactive
same,AC50,[12],21.7 µM (active) and 20.9 µM (active)
same,outcome,[13],inactive
same,outcome,[14],inactive
same,AC50,[15],5.95 µM (active)
same,outcome,[15],inactive
same,outcome,[16],inactive
same,AC50,[17],39.4 µM (active) and 38.2 µM (active)
